Screening results as filed in PubChem BioAssay.
PAD4 FP inh: human PAD4 inhibitors, primary screen, biochemical, fluorescence polarization, 1536-well format; recombinant PAD4, RCA probe fluorescence polarization; inhibition, % at 6.36 µM; AID 485272, 2010; 330,000 compounds, 0.41% hits;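 active means percent inhibition above a cutoff equal to the mean of all tested compounds plus 3 SD, cut at about 15% in these data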
LYPLA2 counter: LYPLA2 inhibitors, primary screen, counter-screen for PME1 inhibitor project, biochemical, fluorescence polarization, FP-Rh probe ABPP; recombinant LYPLA2; AID 2177, 2009; inhibition, % at 5.9 µM; 320,000 compounds, 0.38% hits;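 active means inhibition above the screen-wide mean plus 3 SD, limit set per campaign, cut at about 26% in these data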
Target sequence (O95372 whole entry, looked up): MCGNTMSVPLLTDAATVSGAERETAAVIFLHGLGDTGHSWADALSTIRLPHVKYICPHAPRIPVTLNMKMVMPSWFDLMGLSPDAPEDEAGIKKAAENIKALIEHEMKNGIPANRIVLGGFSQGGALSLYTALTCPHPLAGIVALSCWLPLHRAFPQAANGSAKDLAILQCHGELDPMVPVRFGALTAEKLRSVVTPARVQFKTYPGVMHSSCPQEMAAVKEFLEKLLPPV
PME-1 primary: PME-1 inhibitors via competitive probe labeling, primary screen, biochemical, fluorescence polarization, FP-Rh probe, HTS; Protein phosphatase methylesterase 1 (Homo sapiens), Q9Y570; recombinant PME-1; 320,000 compounds, 0.53% hits; inhibition, % at 5.9 µM; AID 2130, 2009;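 active means inhibition above the campaign mean of all compounds plus 3 SD, cut at about 26% in these data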;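 further: competitive labeling of PME-1 active site by serine hydrolase directed probe; inhibitors block probe labeling so polarization falls and inhibition rises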
Target sequence (Q9Y570 whole entry, looked up): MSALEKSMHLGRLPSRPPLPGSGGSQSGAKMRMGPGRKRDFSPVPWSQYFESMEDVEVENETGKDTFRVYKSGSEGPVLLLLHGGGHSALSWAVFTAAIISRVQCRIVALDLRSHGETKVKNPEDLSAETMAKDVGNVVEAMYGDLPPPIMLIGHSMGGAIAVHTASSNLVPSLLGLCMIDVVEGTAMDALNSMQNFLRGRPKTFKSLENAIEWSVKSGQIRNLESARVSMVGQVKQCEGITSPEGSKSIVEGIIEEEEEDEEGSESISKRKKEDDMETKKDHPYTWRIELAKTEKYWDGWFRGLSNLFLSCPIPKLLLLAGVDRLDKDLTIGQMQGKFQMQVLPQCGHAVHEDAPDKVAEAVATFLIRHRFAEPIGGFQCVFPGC
Fam108B counter: mouse Fam108B serine hydrolase inhibitors, primary screen, counter-screen for RBBP9 inhibitor project, biochemical, fluorescence polarization; recombinant Fam108B, FP-Rh probe fluorescence polarization; inhibition, % at 9.51 µM; 300,000 compounds, 0.33% hits; AID 1947, 2009;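 active means inhibition above the screen mean inhibition plus 3 SD, computed separately per campaign, cut at about 18% in these data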;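 further: inhibitors lower polarization as less probe binds the enzyme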
GSTO1 inh: inhibitors of recombinant GSTO1, primary screen, counter-screen for RBBP9 inhibitor project, biochemical, fluorescence polarization; inhibition, % at 5.96 µM; 300,000 compounds, 1.1% hits; Glutathione S-transferase omega-1 (Homo sapiens), P78417; activity-based probe fluorescence polarization;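 active means inhibition above the campaign mean inhibition plus 3 SD, cut at about 35% in these data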
LYPLA1 inh: LYPLA1 inhibitors, primary screen, counter-screen for PME1 inhibitor project, biochemical, fluorescence polarization, FP-Rh probe ABPP | Acyl-protein thioesterase 1 (Homo sapiens), O75608 | recombinant LYPLA1 | inhibition, % at 5.9 µM | 320,000 compounds, 0.16% hits | AID 2174, 2009;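 active means inhibition above the mean of all tested compounds plus 3 SD, set per campaign, cut at about 14% in these data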;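 further: inhibitors block serine hydrolase probe labeling of LYPLA1 so polarization falls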
GSTO1 confirm: GSTO1 inhibitor hit confirmation, counter-screen for RBBP9 inhibitor project, biochemical, fluorescence polarization, triplicate; 2,400 compounds, 54% hits; shares compounds with GSTO1 inh; recombinant GSTO1, probe fluorescence polarization; inhibition, % at 5.96 µM;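 active means inhibition above the primary screen's cutoff, its mean inhibition plus 3 SD, cut at about 35% in these data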;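 further: loss of polarization as inhibitors block binding of rhodamine sulfonate ester activity probe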
GSTO1 ABPP inh: inhibitors of purified human GSTO1, late-stage follow-up, biochemical, gel ABPP, SE-Rh probe, percent inhibition; inhibition, % at 1 µM; 130 compounds, 30% hits; recombinant GSTO1, gel ABPP SE-Rh probe fluorescence; shares compounds with GSTO1 inh; AID 463110, 2010;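 active means inhibition of the enzyme GSTO1 above about 75%, limit read from the data; inactive means inhibition below that limit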
Large screens that a line does not name were inactive (follow-up assays come after a bar, where shown). In the library only some 1.8% were active in any assay of this set; here they are far more common.

CCN1C(=O)/C(=C/c2ccc3c(c2)CCN3CCCCl)C(=O)NC1=S	GSTO1 inh 56 | GSTO1 confirm 70
CC(C)CCn1c(N)c(C(=O)NCc2cccs2)c2nc3ccccc3nc21	none
O=C(c1sc2ccccc2c1Cl)N1CCC2(CC1)OCCO2	none
N=c1sccn1Cc1ccc(Cl)cc1Cl	GSTO1 inh 75 | GSTO1 confirm inactive
CC1(C)C(c2ccccc2)=NC(c2cccnc2)N1O (configuration not stated)	none
CCCCCn1c(=O)c(C(=O)Nc2cnccn2)c(O)c2ccccc21	none
O=[N+]([O-])c1cc(O)c(O)c([N+](=O)[O-])c1	GSTO1 inh 39 | GSTO1 confirm inactive
COc1ccc(/C=C/C(=O)c2c(O)n(CCC3=CCCCC3)c(=O)[nH]c2=O)cc1	none
CC(C)CCNC(=O)c1c(N)n(Cc2ccc3c(c2)OCO3)c2nc3ccccc3nc12	GSTO1 inh 40 | GSTO1 confirm 69
CCCCNC(=O)c1c(N)n(CCCOC)c2nc3ccccc3nc12	GSTO1 inh 51 | GSTO1 confirm inactive
c1ccc(-c2[nH]c[n+](CC3CO3)c2-c2ccccc2)cc1 (configuration not stated)	GSTO1 inh 76 | GSTO1 confirm 81 | GSTO1 ABPP inh inactive
CN(C)C1C(=O)C(C(N)=O)=C(O)C2(O)C(=O)C3=C(O)c4c(O)cccc4C(C)(O)C3C(O)C12 (configuration not stated)	GSTO1 inh 68 | GSTO1 confirm 42
C[C@]12CC[C@@H]3c4ccc(O)c(O)c4CC[C@H]3[C@@H]1CC[C@@H]2O	GSTO1 inh 61 | GSTO1 confirm inactive
NC1CCCCC1N=Cc1c(O)n(Cc2ccc(F)cc2)c(=O)[nH]c1=O (configuration not stated)	none
COc1cc(O)c(C(=O)O)c(-c2cc(O)c(O)cc2C)c1	GSTO1 inh 64 | GSTO1 confirm inactive
COc1ccc2c(c1O)-c1c(OC)c(OC)cc3c1[C@H](C2)N(C)CC3	none
CCCNC(=O)c1c(N)n(Cc2ccco2)c2nc3ccccc3nc12	none
C=C(c1ccccc1)P(=O)(O)O	none
Cc1cc(NC(=O)CCl)no1	GSTO1 inh 87 | GSTO1 confirm 98
C=C(C)Cn1c(=O)n(CC2CS2)c2ccccc21 (configuration not stated)	GSTO1 inh 50 | GSTO1 confirm 46
Nc1c(C(=O)OCC2CCCO2)c2nc3ccccc3nc2n1Cc1cccs1 (configuration not stated)	GSTO1 inh 39 | GSTO1 confirm inactive
CC(C)(C)N1C(=O)NC(=O)/C(=C\c2ccc3c(c2)CCN3CCCCl)C1=O	GSTO1 inh 38 | GSTO1 confirm 66
Oc1ccc2c3c1O[C@H]1c4[nH]c5ccccc5c4C[C@@]4(O)C(C2)N(CC2CC2)CC[C@]314	GSTO1 inh 40 | GSTO1 confirm inactive
CCCN1CCc2cccc3c2[C@H]1Cc1ccc(O)c(O)c1-3	GSTO1 inh 93 | GSTO1 confirm inactive
CCN(CC)CCN=Cc1c(O)n(Cc2ccccc2)c(=O)[nH]c1=O	none
O=C1NC(=S)N(C2CC2)C(=O)/C1=C/c1ccc2c(c1)CCN2CCCCl	GSTO1 inh 56 | GSTO1 confirm 63
CC(C)(C)c1ccc(O)c(N=Cc2c(O)ccc3ccccc23)c1	GSTO1 inh 69 | GSTO1 confirm inactive
CCCNC(=O)c1c(N)n(Cc2ccc3c(c2)OCO3)c2nc3ccccc3nc12	none
CC(C)CNC(=O)c1c(N)n(Cc2ccco2)c2nc3ccccc3nc12	GSTO1 inh 42 | GSTO1 confirm inactive
Clc1ccc(CO/N=C(\Cn2ccnc2)c2ccc(Cl)cc2Cl)c(Cl)c1	none
CC(C)CNC(=O)c1c(N)n(Cc2ccc3c(c2)OCO3)c2nc3ccccc3nc12	GSTO1 inh 62 | GSTO1 confirm inactive
COc1ccc(C2SCC(=O)Nc3c2c(C)nn3C2CCOC(C)(C)C2)cc1OC (configuration not stated)	none
CC(C)C[C@H]1C(=O)N2CCC[C@H]2[C@]2(O)O[C@](NC(=O)[C@@H]3C=C4c5cccc6[nH]cc(c56)C[C@H]4N(C)C3)(C(C)C)C(=O)N12	GSTO1 inh 51 | GSTO1 confirm inactive
O=[N+]([O-])c1ccc(O)c([N+](=O)[O-])c1	none
CC(C)CN(CC(C)C)c1ccc(C=C2C(=O)NC(=S)NC2=O)cc1[N+](=O)[O-]	GSTO1 inh 42 | GSTO1 confirm inactive
C[C@]12CC[C@H]3[C@@H](CCC4=CC(=O)CC[C@@H]43)[C@@H]1CC[C@@H]2O	none (no result: LYPLA2 counter, PME-1 primary, Fam108B counter, GSTO1 inh, LYPLA1 inh)
COC(=O)C1=C(c2ccc(OC)c(OC)c2)C[C@@H]2CC[C@H]1N2C(=O)NCc1cccc2ccccc12	none (no result: Fam108B counter, GSTO1 inh)
Cc1cc(OCC(=O)NC(Cc2ccc(Cl)cc2)C(=O)O)c2c3c(c(=O)oc2c1)CCC3 (configuration not stated)	none
O=C(CN1CCCC1=O)Nc1ccccc1	none
CC1(C)CC(=O)C(C2(O)C(=O)NC(=O)NC2=O)=C(O)C1	GSTO1 inh 68 | GSTO1 confirm 60
N#Cc1c(/N=C/c2c(O)n(Cc3ccco3)c(=O)[nH]c2=O)sc2c1CCCC2	none
Cn1c(O)c(C2=NN(C(=O)CCl)C(c3ccccc3)C2)c(=O)n(C)c1=O (configuration not stated)	GSTO1 inh 102 | GSTO1 confirm 98
CC1CCN(C(=O)CCl)CC1	GSTO1 inh 93 | GSTO1 confirm 95 | GSTO1 ABPP inh 83
Cc1cccc(-n2c(O)c(C=NCCN3CCNCC3)c(=O)[nH]c2=S)c1	none
Oc1ccc2c3c1O[C@H]1c4[nH]c5ccccc5c4C[C@@]4(O)[C@@H](C2)N(CC2CC2)CC[C@]314	none
Cc1ccccc1N1C(=O)NC(=O)/C(=C\c2cnn(-c3ccccc3)c2)C1=O	none
COc1ccc2c(c1)c(C(=O)O)c(C)n2CC(C)C	none
